Shown are actives, neighbours in structure and some others; about 0.72% of the full set was active somewhere.
Six1-Eya2 blk: qHTS Assay for Inhibitors of the Six1/Eya2 Interaction; AlphaScreen GST-Six1/His-Eya2 binding, biochemical; active compounds read low; activity change, % (no concentration beside the values); 360,000 tested, 0.56% active; AID 651725, 2012; in the data active = activity change below about -65%; inconclusive = mostly about -30% to -63%
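AlphaScreen luminescence read after one hour at 37 °C in darkness. Pin-transferred compounds met GST-Six1 and His-Eya2 protein (5X stock 250 nM/500 nM) plus glutathione donor and Ni-chelate acceptor beads (5X, 50 ug/mL).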
RGS4 inhibitor: Inhibitors of Regulator of G Protein Signaling (RGS) 4: qHTS; Regulator of G-protein signaling 4 (Homo sapiens), P49798; Transcreener GDP fluorescence polarization, RGS4-accelerated GTP hydrolysis; Potency, µM (series often up to 114 µM), inactives show top-dose activity change, negative = inhibition, actives largely listed as inhibitors; 390,000 tested, 0.039% active; AID 504845, 2011; note: potency is the fitted concentration of half-maximal effect; nearly all actives have a fitted effect of over 75% in size
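MLSMR compounds (23 nl, pin-transferred) preincubated 10 min at room temperature with a 500nM (2x) first reagent, then RGS4 at 900nM (2x) plus Transcreener GDP mix added; fluorescence polarization (620/688 nm) read before and after 90 min at 30 °C.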
CtBP-E1A inh: qHTS Assay for Inhibitors of the CtBP/E1A Interaction | CtBP / adenovirus E1A interaction (AlphaScreen) | AlphaScreen GST-E1A/His-CtBP binding, 1536-well; active compounds read low | activity change, % (test concentration not listed) | 340,000 tested, 0.49% active | AID 651724, 2012; in the data active = activity change below about -65%; inconclusive = mostly about -30% to -63%
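AlphaScreen with 125 nM GST-E1A and 125 nM His-CtBP (5X stocks) in Tris pH 8.0, 300 mM NaCl, BSA, Tween 20, TCEP. Compounds preincubated 2 h at 37 deg C, then glutathione donor/nickel acceptor beads added for 1 h at 37 deg C in dark.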
Eya2 inh: qHTS Assay for Inhibitors of the Phosphatase Activity of Eya2; 330,000 tested, 0.006% active; Potency, µM (top dose mostly 76.9 µM), for the others: at the top dose activity, negative = inhibition, most hits filed as inhibitors; Protein phosphatase EYA2 (Homo sapiens), O00167; recombinant Eya2, OMFP fluorescence dephosphorylation (OMFP is methylfluorescein phosphate); note: potency is the fitted concentration of half-maximal effect
Target sequence (O00167 whole entry, looked up): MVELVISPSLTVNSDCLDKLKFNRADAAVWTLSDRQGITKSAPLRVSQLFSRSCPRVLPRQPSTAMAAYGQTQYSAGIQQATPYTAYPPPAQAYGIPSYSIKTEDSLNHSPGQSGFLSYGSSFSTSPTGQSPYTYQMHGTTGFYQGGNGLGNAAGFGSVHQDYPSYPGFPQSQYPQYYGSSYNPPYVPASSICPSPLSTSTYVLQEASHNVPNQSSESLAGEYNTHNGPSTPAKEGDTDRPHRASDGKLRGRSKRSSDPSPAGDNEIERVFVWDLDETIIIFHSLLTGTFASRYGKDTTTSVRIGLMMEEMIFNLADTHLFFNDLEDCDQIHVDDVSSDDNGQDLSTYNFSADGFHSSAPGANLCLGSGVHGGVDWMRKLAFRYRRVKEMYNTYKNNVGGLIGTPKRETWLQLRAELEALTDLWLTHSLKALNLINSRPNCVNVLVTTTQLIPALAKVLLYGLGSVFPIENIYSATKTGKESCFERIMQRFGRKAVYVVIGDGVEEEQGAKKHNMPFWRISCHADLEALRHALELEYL
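Eya2 protein (added as 0.2 uM solution) was preincubated with compound for 10 min at ambient temperature in 50 mM HEPES pH 7.5, 50 mM NaCl, 5 uM MgCl2, 0.05% BSA, 1 mM DTT. OMFP (added at 50 uM) then reacted 10 min; fluorescence read at 485/525 nm.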
PI4K2A block: qHTS for small molecular inhibitors of PI4K2A. 420,000 tested, 0.13% active. activity change, negative = inhibition, % at 76.9 µM. purified PI4K2A, ADP-Glo luminescence, 1 h; active compounds read low; in the data active = activity change below about -50%; inconclusive = mostly about -30% to -49%;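 note: -100% = wells without enzyme as full effect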
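ADP-Glo luminescence measured ADP generated by PI4K2A enzyme (4 ug/mL before mixing) with 1.2 mM PI substrate (pre-mix) and 300 microM ATP (pre-mix). Tris pH7.5 buffer with MgCl2, Triton X-100; 1 h reaction at ambient temperature.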
USP2a block: qHTS Assay for Inhibitors of Ubiquitin-specific Protease USP2a Using CHOP2 as the Reporter. USP2 core, Ub-CHOP2 coupled fluorogenic reporter, 485/531. Potency, µM (highest dose often 38.3 µM), inactives show at the top dose activity change, negative = inhibition, actives largely listed as inhibitors. Ubiquitin carboxyl-terminal hydrolase 2 (Homo sapiens), O75604. 330,000 tested, 0.01% active;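 note: potency is the fitted concentration of half-maximal effect; plate controls were DMSO wells for no effect and full inhibition by NEM control for full effect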
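Cell-free coupled assay: 10nM USP2 core preincubated 30min RT with compound in Tris-HCl pH 8.0/CaCl2/CHAPS buffer, then 25nM Ub-CHOP2 and 25nM reporter substrate; fluorescence (Ex 485/Em 531) read after 60min RT, normalized to NEM inhibition, concentration-response curves fitted.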
* hit, by the source's call; ? = inconclusive; . = no result shown; ! = a repeat was not active; [ ] = another dose, or the depositor's remark. Unless noted, calls come from the whole dose curve; as a rule, active = well fitted curve in the direction sought with a large enough effect; inconclusive = small, poorly fitted or top-dose-only effect, or another doubt; inactive = no such curve, though single readings can be large; an effect the other way counts as inactive or inconclusive. Unless noted, % is set by controls: 0 for no effect and ±100 for the full control effect.

SMILES	Six1-Eya2 blk	RGS4 inhibitor	CtBP-E1A inh	Eya2 inh	PI4K2A block	USP2a block
COc1ccc([C@]23Cc4ccccc4C(O2)C2=C(CC(C)(C)CC2=O)O3)cc1	.	.	.	6%[15.4 µM]	.	0%[7.66 µM]
Cc1cnc(C)c(Nc2nc(C(N)c3ccccc3)cs2)n1 (stereo unspecified)	?	.	-66*	.	-11	.
O=C(O)c1cc2ccccc2cn1	-80*	24%	-84*	.	-26	.
COc1cccc(CNC(=O)c2ccc3c(c2)sc2nc(-c4ccccc4)cn23)c1OC	.	-33%	.	.	-4	.
Oc1c(I)cc(Cl)c2cccnc12	-95*	?	-95*	-2%	-25	1%
O=C(N/N=C/c1cc(Br)c(O)c(Br)c1O)c1cccnc1	-91*	-2%	.	1%	-4	0%
CC1CCN(C(=O)c2cccc(NC(=O)c3nsc4ccccc34)c2)CC1	.	-10%	.	.	3	.
Cc1cccc(NC(=O)CN(C)S(=O)(=O)c2ccc3c(c2)c(=O)n(C)c(=O)n3C)c1C	.	-27%	.	.	1	.
C=CC(=O)N1CCCC(Nc2nc(Nc3ccc(N(C)C(=O)CC)cc3C)nc3nc[nH]c23)C1 (stereo unspecified)	-67*	-13%	?	5%	-3	3%
O=C(N/C(=C/c1ccc(Br)cc1)C(=O)N1CCCC1=O)c1ccco1	-10	-13%	-93*	-1%	7	-1%
Cc1ccc(C(=O)OCc2cc(=O)n3nc(-c4cccs4)sc3n2)cc1	.	-8%	.	.	-9	.
COc1ccc(/C=N/Nc2nonc2N)cc1	-1	25%	-1	12%	1	2%
Cc1noc(C)c1NC(=O)Nc1ccc2c(c1)C(=O)N(C)[C@H]1CC[C@H](CC(=O)NCc3ccc(Cl)cc3)O[C@@H]1CO2	.	.	.	.	-1	.
O=C(N/N=C/c1ccc(O)c2ncccc12)c1cccc(Br)c1	-82*	-11%	-92*	-23%	-19	-21%
CCOC(=O)C1CCCN(C(=O)c2cccc(NC(=O)c3nsc4ccccc34)c2)C1 (stereo unspecified)	.	-9%	.	.	2	.
O=C(N/N=C/c1ccc(OC(=O)c2ccc(Br)cc2)cc1)c1ccncc1	?	-42%	5	-13%	1	1%
NCCNCCNCCN	-84*	12%	-93*	2%	0	1%
N/C(=N\OC(=O)c1ccccc1Cl)c1ccccn1	5	-3%	6	-4%	-51*	2%
Nc1c(S(=O)(=O)c2cccs2)c2nc3ccccc3nc2n1CCc1ccccc1	.	.	.	-27%	.	-17%
Cc1cc2ccccn2c1C(=S)NC(=O)c1ccccc1	?	-54%	?	-1%	-3	0%
COc1ccc(NC(=O)COc2cccc3c2CCN(Cc2cccnc2)C3=O)c(OC)c1	-75*	-30%	-82*	-3%	-12	-4%
O=C(N/N=C/c1cc([N+](=O)[O-])ccc1O)c1cccc(N2CCCC2=O)c1	-91*	36%	-93*	-8%	0	-1%
COc1cc([N+](=O)[O-])cc(/C=N/NC(=O)c2cc(C)nc3ccccc23)c1O	-93*	-18%	-83*	6%	1	-10%
NC(Cc1ccccc1)c1csc(Nc2ccc(C(=O)NCCO)cc2)n1 (stereo unspecified)	-16	.	-9	.	2	.
COc1cc(/C=N/NC(=O)c2cccc([N+](=O)[O-])c2)cc(OC)c1O	-2	-29%	.	-8%	5	0%
SMILES	Six1-Eya2 blk	RGS4 inhibitor	CtBP-E1A inh	Eya2 inh	PI4K2A block	USP2a block
CSc1cccc(CNC(=O)C2CCC(=O)N(CC3CCCCC3)C2)c1 (stereo unspecified)	5	2%	-4	-6%	-5	-1%
Cc1nc2ccccn2c1-c1csc(Nc2ccc(C(=O)O)cc2)n1	-17	-23%	-30	-8%	-5	1%
CC(C)(C)OC(=O)N1CCC(c2c(C(=O)NCCN3CCOCC3)cnn2-c2ccc(F)cc2)CC1	.	-8%	.	.	4	.
CCCC1(C)C(C#N)(C#N)C1(C#N)C#N	.	9.5µM*	.	-7%	-3	.
CCOC(=O)c1[nH]c2c(c1Cc1ccccc1OC)C(=O)CC(c1ccc(OCC)cc1)C2 (stereo unspecified)	.	5%	.	.	0	.
COc1ccc(CC(=O)Nc2ccc(C(=O)Nc3ccccc3C(=O)O)cc2)cc1OC	-76*	-13%	-67*	9%	0	6%
Cc1ccc(S(=O)(=O)Nc2ccc(O)c3ncccc23)cc1	-91*	8%	-93*	3%	-21	-1%
CC(=O)c1ccc(NC2=C(N3CCOCC3)C(=O)c3ccccc3C2=O)cc1	?	11%	0	-12%	-18	-1%
CCc1cc2c(cc3c(=O)n(CC(=O)NC4CCCCC4)nc(CC)n32)s1	.	9%	.	.	0	.
O=C(O)Cc1sc(Nc2ccccc2Cl)nc1-c1ccccc1	.	-8%	.	.	-3	.
COC(=O)c1cc(C)nc2c1C(=O)C(=O)C=C2N1CCOCC1	-67*	-36%	-68*	-1%	-83*	1%
CC(=O)N1CCC2(CC1)OC(=O)C(C)=C2C(=O)NCc1cccc(Cl)c1	.	13%	.	.	3	.
CN(C)c1ccc(CNC(=O)C2Cc3c(-c4ccccc4Oc4ccccc4)ccnc3O2)cc1 (stereo unspecified)	-66*	.	?	.	0	.
COc1cc(/C=N/NC(=O)c2nc(-c3ccccc3)n(-c3ccccc3)n2)ccc1O	?	-11%	?	-24%	-1	-5%
CCOC(=O)c1ccc2ncc(C(=O)OCC)c(NCCN(C)C)c2c1	4	27%	5	.	2	.
COc1ccccc1/C=N/NC(=O)c1ccc(C)nc1	8	19%	.	-3%	2	2%
O=S1(=O)N=C(N/N=C/c2ccccn2)c2ccccc21	-88*	16%	-81*	-7%	-8	3%
O=C(CNC(=O)c1cccc(F)c1)N/N=C/c1cc(Br)ccc1OC(=O)/C=C/c1ccco1	-88*	-12%[11.4 µM]	-88*	-11%	2	-3%
O=C(N/N=C/c1ccccc1O)C(=O)Nc1ccccn1	-88*	-15%[56.9 µM]	.	4%	1	11%

Assay outcomes deposited in PubChem BioAssay by National Center for Advancing Translational Sciences (NCATS).
